Test results from PubChem BioAssay AID1460 (National Center for Advancing Translational Sciences (NCATS), 2008).
Hit rate of the full screen: of about 270,000 compounds, about 5,800 (2.1%) were called active. Where a call stands in place of a potency, no number is given. About 16% were inconclusive and are not listed. Calls come from the whole dose curve; as a rule, active = well fitted inhibition curve with a large enough effect; inconclusive = small, poorly fitted or top-dose-only effect; inactive = flat fitted curve, though single readings scatter. This excerpt belongs to a sample that is enriched for actives.

Molecular target: Microtubule-associated protein tau (Homo sapiens) (UniProt P10636)
Assay: qHTS for Inhibitors of Tau Fibril Formation, Thioflavin T Binding; note: nearly all actives have a fitted effect of over 55% in size
Conditions: recombinant tau K18 P301L (four-repeat tau fragment), heparin-induced fibrillization, ThT fluorescence; series mostly up to 57.4 µM
How it was run: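 Tau K18 P301L fragment (15 uM unlabeled plus 0.24 uM Alexa 594-labeled) in 100 mM sodium acetate pH 7 with compound, fibrillization induced by 20 uM heparin for 6 hr at 37 C. Thioflavin T (30 uM) added, fluorescence read after 1 hr (ex 450, em 510 nm).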
Potency is the fitted concentration of half-maximal effect.

Sequence of Microtubule-associated protein tau (Homo sapiens) (P10636 561-689 P618L limits assumed): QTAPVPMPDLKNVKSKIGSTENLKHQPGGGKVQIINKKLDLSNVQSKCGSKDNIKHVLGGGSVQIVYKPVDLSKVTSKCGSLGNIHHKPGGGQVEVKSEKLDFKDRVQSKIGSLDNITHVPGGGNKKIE

Structure (SMILES) | Potency
CCCCNC(=O)C(=O)c1ccccc1NC(C)=O | inactive
COc1cc(NS(=O)(=O)c2ccc(N=Cc3c(C)[nH]n(-c4ccccc4)c3=O)cc2)nc(OC)n1 | inactive
Cc1c(CNC(C)c2ccccc2)c(C(=O)O)c(C)n1Cc1c(F)cccc1Cl (stereo not drawn) | inactive
CC(C)c1ccc(C2C(C#N)=C(N)Oc3c2oc(CO)cc3=O)cc1 (stereo not drawn) | inactive
CCCC(=O)Nc1ccc(C(=O)N/N=C/c2ccc[nH]2)cc1 | 15.8 µM (active)
Cc1ccc(C)c(CNC(=O)c2cc3ccccn3n2)c1 | inactive
COc1cc(/C=N/NC(=O)Nc2ccccc2)ccc1OCCOc1ccccc1C | inactive
O=C(c1ccncc1)c1ccc([N+](=O)[O-])cc1 | inactive
NS(=O)(=O)c1ccc(NC(=O)COC(=O)c2c3c(nc4ccccc24)/C(=C\c2ccc4c(c2)OCO4)CCC3)cc1 | inactive
CCOc1cc2[nH]c(=O)n(Cc3ccc(C(=O)NCCN(CC)CC)cc3)c(=O)c2cc1OCC | inactive
Cc1ccc(C)c(S(=O)(=O)n2nc(C)c(S(=O)(=O)N3CCC(C)CC3)c2C)c1 | inactive
O=C(NC1(C(F)(F)F)N=C(c2ccccc2)N(C2CCCCC2)C1=O)c1ccccc1F (stereo not drawn) | inactive
CCOC(=O)c1c(C)[nH]c(C)c1S(=O)(=O)NCC(=O)NCc1cccc(C)c1 | inactive
CC1=Nc2cc(C(=O)NCc3ccc(C)cc3)ccc2Sc2ccc(Cl)cc21 | inactive
CNC(=O)c1ccc(-c2nc(CN3CCc4ccccc43)c(C)o2)cc1 | inactive
Oc1c(Cl)cc(Cl)c(Cl)c1Cc1c(O)c(Cl)cc(Cl)c1Cl | 20 µM (active)
Cc1ccc2nc(COc3cccc(NC(=O)c4cccc(Cl)c4)c3)cc(=O)n2c1 | inactive
COC(=O)c1[nH]c2ccc(Br)cc2c1NC(=O)Oc1ccccc1 | 15.8 µM (active)
O=[N+]([O-])c1cccc(S(=O)(=O)N2CCCCCC2)c1 | inactive
Cc1ccc(S(=O)(=O)n2nc(C)c(S(=O)(=O)N3CCCCCC3)c2C)cc1 | inactive
Cc1ccc(NC(=O)C(=O)NCC(c2cccnc2)N2CCOCC2)cc1 (stereo not drawn) | inactive
Cc1cc(C)cc(-n2c(SCC(=O)NCC3CCCO3)nc3c([nH]c4ccccc43)c2=O)c1 (stereo not drawn) | inactive
COc1ccc(NC(=O)CCCN2C(=O)CCn3nc(-c4cn(C)c5ccccc45)cc32)cc1OC | inactive
Cc1ccc(N2CC(NC(=O)Cc3cccs3)CC2=O)cc1 (stereo not drawn) | inactive
COc1ccccc1CNc1nccn(-c2ccc(F)cc2)c1=O | inactive
CN(C)c1ccc(-n2cccc2/C=C2/SC(=Nc3ccc(F)cc3)NC2=O)cc1 | inactive

Structure (SMILES) | Potency
COc1ccc(Cn2c(C(=O)O)c(CNCc3cccc(OC)c3)c3ccc(C)cc32)cc1 | inactive
CC1Cc2cc(S(=O)(=O)CCC(=O)NCc3ccc(Cl)cc3)ccc2N1C(=O)C1CC1 (stereo not drawn) | inactive
Cc1oc2c(c1C(=O)Nc1ccc(F)c(F)c1)C1=NCCN1C=N2 | inactive
CCCS(=O)(=O)c1ncc(Cl)c(C(=O)Nc2scc(-c3ccccc3)c2C(=O)OCC)n1 | 7.94 µM (active)
CCc1ccc(NC(=O)C2CCCN2S(=O)(=O)c2ccc3nc(-c4ccccc4)[nH]c3c2)cc1 (stereo not drawn) | inactive
O=C(Nc1nnc(C2CC(=O)N(c3ccc(Cl)cc3)C2)s1)c1ccco1 (stereo not drawn) | inactive
CN=c1scc(-c2cc(OC)ccc2OC)n1/N=C/c1c(C)[nH]c2ccccc12 | 14.1 µM (active)
CNc1ccc(SC#N)cc1 | 12.6 µM (active)
O=Cc1cn(Cc2ccccc2)nc1-c1cccnc1 | inactive
CCOc1cccc(CC(=O)N2CCc3c([nH]c4ccccc34)C2c2ccc(OC)cc2)c1OCC (stereo not drawn) | inactive
COc1ccccc1-c1noc(-c2ccc(NCc3ccccc3)c([N+](=O)[O-])c2)n1 | inactive
COc1ccc(NS(=O)(=O)c2cc3c(cc2C)N(C(C)=O)CCO3)cc1 | inactive
Cc1cc(C)cc(NC(=O)c2cnc3sc(N4CCCC4)nn3c2=O)c1 | inactive
O=C(NNc1c2ccccc2nc2ccccc12)c1cc2ccccc2cc1O | 2 µM (active)
COc1cccc(NC(=O)c2ccc3nc(CCc4ccccc4)oc3c2)c1 | inactive
COc1ccc(N2C(=O)CS(=O)(=O)C23C(=O)N(Cc2ccc(C)cc2)c2ccccc23)cc1Cl (stereo not drawn) | inactive
COc1cc(SC#N)ccc1N=Cc1c(C)[nH]n(-c2ccc(C)cc2)c1=O | 14.1 µM (active)
CCN(CC)c1ccc(NC(=O)CN2CCN(CC(=O)Nc3ccc(Cl)cc3)CC2)cc1 | inactive
C(=N\N1CCN(c2ccccn2)CC1)/C1=C(N2CCOCC2)C(=C/c2ccccc2)/CC1 | 11.2 µM (active)
O=C(NCc1ccco1)C1CCCN(S(=O)(=O)c2ccccc2)C1 (stereo not drawn) | inactive
COc1ccc(-c2csc(N3CCN(Cc4ccc5c(c4)OCO5)CC3)n2)cc1 | inactive
CCN1CCc2c(C#N)c(NCc3ccccc3)nc(NCCO)c2C1 | 22.4 µM (active)
CC1=C/C(=N\OS(=O)(=O)c2ccccc2)C=CC1=O | 3.16 µM (active)
COC(=O)CCNc1ccc2c(c1)OCCO2 | inactive
CN(C)c1ccc(/C=N/Nc2cc(N3CCOCC3)nc(N3CCOCC3)n2)cc1 | 7.94 µM (active)
COc1ccccc1OCC(=O)Nc1nnc2n1CCS2 | inactive

Structure (SMILES) | Potency
CCCCOC(=O)/C(C#N)=C/c1ccc(-c2cccc(C(F)(F)F)c2)o1 | inactive
CCOc1ccc(N(CC)S(=O)(=O)N2CCCC(C(=O)NCc3ccc(SC)cc3)C2)cc1 (stereo not drawn) | inactive
Cc1cccc(C(=O)Nc2nnc(Cc3c[nH]c4ccccc34)s2)c1 | inactive
CCOc1ccc(N=C2NC(=O)S/C2=C\c2ccc(O)cc2)cc1 | 3.55 µM (active)
CCN(CC)C(=O)CSc1nc2cc3c(cc2c(=O)n1CCCC(=O)NCc1ccc2c(c1)OCO2)OCO3 | inactive
CN(C(=O)CSc1nc2ccccc2n1Cc1ccccc1C#N)c1ccccc1 | inactive
COc1ccccc1NC(=O)c1cc(C2CC2)nc2c1c(C)nn2-c1ccc(C)cc1 | inactive
CCN1/C(=C/C(=S)Nc2ccccc2)Sc2ccccc21 | 3.55 µM (active)
COc1ccc(-c2csc(NC(=O)c3ccc(N4C(=O)CCC4=O)cc3)n2)cc1OC | inactive
CC(=O)NCCC(=O)Nc1cc(S(=O)(=O)N2CCOCC2)ccc1N1CCOCC1 | inactive
CCc1ccccc1NC(=O)c1ccc(F)c(S(=O)(=O)NC2CCCCCC2)c1 | inactive
Cc1cc(C)cc(NC(=O)CCCc2nc(-c3ccccc3Cl)no2)c1 | inactive
Oc1c(C=Nc2cccc3nsnc23)ccc2ccccc12 | 2.24 µM (active)
COc1cc(/C=N/NC(=O)CCc2n[nH]c(=O)[nH]c2=O)ccc1O | inactive
O=C(CSc1nc2ccccc2s1)Nc1ccc(C(=O)O)cc1 | inactive
COc1ccc(CCNC(=O)CCCn2c(=O)c3ccccc3n(Cc3ccc(F)cc3Cl)c2=O)cc1OC | inactive
COc1ccc(-c2nc(Cn3c(=O)cc(C)c4c(C)nn(-c5ccccc5)c43)c(C)o2)c(OC)c1 | inactive
CCC(=O)Nc1cccc(-c2nc3cc(C)ccc3o2)c1 | inactive
CCCCc1nnc(NC(=O)CSc2nc(C)cc(=O)[nH]2)s1 | inactive
COCCNc1ncnc2c1c(-c1ccccc1)cn2-c1ccc(C)c(Cl)c1 | inactive
CCOc1ccc(/C(O)=C2\C(=O)C(=O)N(c3ccc(OC)cc3)C2c2ccccc2[N+](=O)[O-])cc1 (stereo not drawn) | 5.01 µM (active)
CN1/C(=c2/s/c(=C3/C(=O)N(c4ccccc4)NC3=Nc3ccccc3)n(C)c2=O)C(C)(C)c2ccccc21 | 7.94 µM (active)
CCc1cccc(NC(=O)Cn2nc(CC)n3c(cc4cc(C)ccc43)c2=O)c1 | inactive
CSc1nc(=O)c2c(n1C)NC(=O)CC2c1ccccc1OC(C)C (stereo not drawn) | inactive
CCCCNC(=S)NNC(=O)c1cc(C)on1 | inactive
CN(C)S(=O)(=O)c1cccc(C(=O)Nc2cccnc2)c1 | inactive

Structure (SMILES) | Potency
COC(=O)c1ccc(NC(=O)c2cc(Cl)ccc2OC)cc1 | inactive
COC(=O)C1=C(C)NC(=O)NC1/C=C/c1ccccc1 (stereo not drawn) | inactive
Cc1ccc(Nc2ccc3cc(S(=O)(=O)N4CCCCC4)ccc3n2)cc1F | inactive
Cc1[nH][nH]c(=O)c1C(c1ccc2c(c1)OCO2)c1c(C)[nH][nH]c1=O | inactive
CCN(CC)c1cc(NC2CCCCC2)c2c3c(onc13)-c1ccccc1C2=O | 11.2 µM (active)
c1ccc(Nc2nc(-c3ccncc3)cs2)nc1 | inactive
Cn1c(=O)c2c(n3c4ccccc4nc13)NC(=O)CC2c1cccc(Cl)c1 (stereo not drawn) | inactive
COC(=O)c1scc(-c2ccc(C)cc2)c1S(=O)(=O)Nc1cc(Cl)c(OC)cc1OC | inactive
CCOC(=O)c1c(C)oc2nc(C)nc(N(CC(C)C)CC(C)C)c12 | inactive
O=C(Nc1c2c(nc3ccccc13)CCCC2)c1ccccc1Br | inactive
COc1ccc(-c2nc3ccc(C(=O)NCc4ccc(C)cc4)cc3nc2-c2ccc(OC)cc2)cc1 | inactive
CCN(CC)S(=O)(=O)c1cc([N+](=O)[O-])ccc1N=Nc1c(O)n(C)c2ccccc12 | inactive
O=C(COc1ccc(Cl)cc1)Nc1ccccc1OCc1cc(=O)n2ccccc2n1 | inactive
CSc1ccccc1NC(=O)CN(C)CC(=O)Nc1ccc(Cl)cc1[N+](=O)[O-] | inactive
Cc1[nH]c2ccccc2c1/C=N\NC(=O)Cn1nnc(-c2ccccc2)n1 | inactive
CCC(Sc1nnc(-c2ccc(OC)cc2)c(-c2ccc(OC)cc2)n1)C(=O)NC1CCCCC1 (stereo not drawn) | inactive
c1ccc(CNc2ncnc3[nH]ncc23)cc1 | inactive
CCOC(=O)C1=C(O)CSC1=Nc1cccc(Cl)c1 | inactive
NC(=O)c1sc2nc3c(c(-c4ccccc4)c2c1N)CCC3 | inactive
O=[N+]([O-])c1cc(Cl)cc(/C=N/NC(=S)Nc2cc(S(=O)(=O)N3CCOCC3)ccc2Cl)c1O | 3.16 µM (active)
Cc1ccc(CNS(=O)(=O)c2ccc(-c3cc(C(F)(F)F)on3)s2)cc1 | inactive
Cc1cccc2c(=O)cc(CSc3ccccc3NC(=O)C(C)C)[nH]c12 | inactive
Cc1ccc(C(=O)N/C(=C\c2ccco2)C(=O)N2CCSCC2)cc1C | inactive
COCCNC(=O)CSc1c(C)cnc2c1c(=O)n(C)c(=O)n2C | inactive
CCCn1ccc2c(OCC(=O)NCc3ccc(F)cc3)cccc2c1=O | inactive
